High-throughput results (PubChem BioAssay)
ASM inhibitor = Inhibitors of Secretory Acid Sphingomyelinase (S-ASM): qHTS; Sphingomyelin phosphodiesterase (Homo sapiens), P17405; placental ASM, HMU-PC fluorogenic substrate, 60 min; Potency, µM (series often up to 57.5 µM), most hits filed as inhibitors; 340,000 compounds, 0.006% hits
Target sequence (P17405 47-631 limits assumed): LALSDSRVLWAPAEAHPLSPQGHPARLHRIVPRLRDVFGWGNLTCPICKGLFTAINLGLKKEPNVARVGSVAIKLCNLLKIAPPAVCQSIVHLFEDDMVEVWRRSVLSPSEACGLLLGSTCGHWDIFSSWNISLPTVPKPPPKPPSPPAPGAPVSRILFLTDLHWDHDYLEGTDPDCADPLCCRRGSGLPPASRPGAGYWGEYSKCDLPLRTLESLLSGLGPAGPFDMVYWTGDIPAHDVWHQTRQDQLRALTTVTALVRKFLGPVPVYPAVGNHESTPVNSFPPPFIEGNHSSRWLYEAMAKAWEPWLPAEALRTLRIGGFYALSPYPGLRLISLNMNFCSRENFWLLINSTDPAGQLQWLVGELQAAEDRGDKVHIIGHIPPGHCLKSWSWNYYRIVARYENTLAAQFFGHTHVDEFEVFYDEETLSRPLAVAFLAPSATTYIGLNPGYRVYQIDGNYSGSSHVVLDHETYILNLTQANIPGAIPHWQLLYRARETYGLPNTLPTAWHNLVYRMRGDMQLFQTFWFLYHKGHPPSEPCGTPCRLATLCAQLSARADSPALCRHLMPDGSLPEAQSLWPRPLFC
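Steps: dispense placental human ASM, pin compound, wait 10 min at room temperature, add HMU-PC0 substrate at 9 uM final, incubate 60 min at 37 °C, add stop solution raising pH to 10, read fluorescence.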
TDP-43 yeast inh = qHTS of TDP-43 Inhibitors; TDP-43 expressing yeast growth rescue, BacTiter-Glo, 24 h; Potency, µM (top dose mostly 46.1 µM), hits mostly activators; 410,000 compounds, 1.8% hits; AID 652104, 2013; also: nearly all actives have a fitted effect of over 50% in size
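Growth rescue of TDP-43-toxic yeast measured as ATP luminescence (BacTiter-Glo). Cells grown to mid-log in raffinose, induced in galactose at OD600=0.02, exposed to compound 24 hr at 30 deg C.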
Rango-impB inh = qHTS Assay for Inhibitors of Rango (Ran-regulated importin-beta cargo) - Importin beta complex formation. 340,000 compounds, 0.031% hits. Rango CFP/YFP FRET sensor + importin beta, 45 min. Potency, µM (titrated, usually from 92.2 µM); calls by dose curve; also: nearly all actives have a fitted effect of over 15% in size
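FRET biosensor Rango (snurportin 1 IBB between N-terminal EYFP and C-terminal Cerulean), 50 nM in PBS/1 mM DTT/0.02% Tween-20/0.1% BSA, preincubated 5 min RT with compound; 0.125 microM importin beta added, 45 min RT, CFP/YFP FRET ratio read.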
Abeta rescue = qHTS for compounds that reverse cellular toxicity of Amyloid beta (A-beta) peptide in yeast: Primary Screen; yeast expressing A-beta42, growth rescue, OD600, 48 h; response scale: 0% DMSO, 100% iron-clioquinol control; Potency, µM (series often up to 46.1 µM), usual class: activators; 410,000 compounds, 0.063% hits; also: nearly all actives have a fitted effect of over 55% in size
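Yeast growth medium received pinned compounds, then yeast cells expressing toxic A-beta were added; plates incubated at 30 C for 48 hr. Growth read as absorbance at 600 nm, normalized to DMSO and equimolar FeCl3 plus clioquinol controls.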
Rango dissoc inh = qHTS Assay for Inhibitors of RanGTP induced Rango (Ran-regulated importin-beta cargo) - Importin beta complex dissociation; Snurportin-1 (Homo sapiens) + GTP-binding nuclear protein Ran (Homo sapiens) + Importin …; Biochemical FRET Rango-importin beta, RanGTP-induced dissociation; Potency, µM (doses to about 46.1 µM); 340,000 compounds, 0.071% hits; AID 540253, 2011; calls by dose curve; also: nearly all actives have a fitted effect of over 45% in size
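FRET read at 45 min, room temperature: inhibitors block the CFP/YFP signal rise when RanGTP (0.6 uM Ran, 2 mM GTP, 0.2 uM RCC1) frees Rango (0.1 uM) from importin beta (0.25 uM). Pre-read after 5 min compound exposure flags interference.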
aSyn yeast inh = qHTS of alpha-syn Inhibitors. 370,000 compounds, 0.14% hits. Potency, µM (highest dose often 46.1 µM), most hits filed as activators. Yeast expressing alpha-synuclein, growth rescue, BacTiter-Glo, 24 h. AID 652106, 2013; also: nearly all actives have a fitted effect of over 65% in size
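Readout is rescue of growth in alpha-synuclein-expressing yeast, so inhibitors of toxicity appear as activators. Growth after 24 hr at 30 deg C in galactose medium is quantified by luminescence.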
A number is an active result; - = inactive; ? = inconclusive; . = no result shown; ! = a repeat was not active; [ ] = remark or other dose. Shown are actives, neighbours in structure and some others; about 2% of the full set was active somewhere. Unless noted, calls follow the shape of the dose curve; as a rule, active = well fitted curve in the direction sought with a large enough effect; inconclusive = small, poorly fitted or top-dose-only effect, or another doubt; inactive = no such curve, though single readings can be large; an effect the other way counts as inactive or inconclusive.

SMILES	ASM inhibitor	TDP-43 yeast inh	Rango-impB inh	Abeta rescue	Rango dissoc inh	aSyn yeast inh
CCOC(=O)c1c(C)[nH]c(C)c1S(=O)(=O)N1CCCC(C(=O)Nc2ccc(C)c(N(C)C)c2)C1 (stereo not given)	.	-	.	-	.	.
Clc1ccc(-c2cc3ccccc3[nH]2)cc1	-	10µM	-	-	-	-
O=c1cc(-c2ccc(Cl)cc2)[nH]c2ccccc12	-	-	-	-	-	-
CC(=O)N1CCc2c(sc3nc(SCC(C)C)n(-c4ccc(C)c(Cl)c4)c(=O)c23)C1	.	-	.	-	.	.
CCOC(=O)c1cccc2c1-c1ccccc1/C2=N/O	-	14µM	-	-	-	-
CCOC(=O)N1CCN(C(=O)Cc2ccc(Cl)cc2)CC1	-	-	-	-	-	-
O=S(=O)(NCc1ccc2c(c1)OCO2)c1ccc(Cl)s1	-	11µM	-	-	-	-
COc1ccc(/C=C/C(=O)c2ccc(C)c([N+](=O)[O-])c2)cc1O	-	22.4µM	-	-	-	-
N/C(=N\OC(=O)c1ccc(Cl)cc1Cl)c1ccc(Cl)cc1	-	-	-	-	-	-
Cc1ccc(NC(=O)c2oc3ccc(S(=O)(=O)N(C)C4CCCCC4)cc3c2C)cc1Cl	.	-	.	-	.	.
O=C(CSc1cccc(C(F)(F)F)c1)NCc1ccccc1	-	11µM	-	-	-	-
Cc1cccc(CN2C(=O)c3ccccc3S(=O)(=O)c3ccc(C(=O)N4CCN(c5cc(C)ccc5C)CC4)cc32)c1	.	-	.	-	.	.
COc1ccc2ncc(S(=O)(=O)c3ccccc3)c(N3CCN(c4ccccc4)CC3)c2c1	-	16µM	-	-	-	?
Cc1nc2cc(-c3ccc(Cl)cc3)nn2c(C)c1CCC(=O)NC(C)c1ccc2c(c1)OCCO2 (stereo not given)	-	28µM	-	-	-	-
O=C(NC1CCN(Cc2ccccc2)CC1)c1ccccc1OCc1ccccc1	-	-	-	-	-	-
COc1cc(OC)c(OC)cc1/C=C/c1ccc2ccccc2n1	.	.	.	.	.	-
Cc1ccc(Oc2ncnc(N)c2[N+](=O)[O-])cc1C	-	11.2µM	-	-	-	-
COc1cccc(C(=O)Nc2ccc3nc(SCCOc4ccccc4)sc3c2)c1	.	-	.	-	.	.
O=C(COc1ccc(-c2nnco2)cc1)NC1CCCc2ccccc21 (stereo not given)	-	20µM	-	-	-	-
O=C(COC(=O)/C=C/c1ccc(Cl)cc1Cl)NCC1CCCO1 (stereo not given)	-	20µM	?	-	-	-[1.84 µM]
O=C(O)c1ccc(N/N=C/C=C/c2ccccc2)cc1	-	3.5µM	?	-	?	-
Cc1cc(C)c2c(-n3cccc3)nn(CC#N)c2n1	-	13µM	-	-	-	-
CC(=O)Nc1ccc2c(c1Br)Cc1ccccc1-2	-	17.8µM	-	-	-	-
CC(=O)c1sc(Nc2ccc3c(c2)OCO3)nc1C	.	13µM	.	-	.	-
O=C(c1cc(-c2ccc3c(c2)OCO3)on1)N1CCN(c2ccc(F)cc2)CC1	?	-	-	-	-	-
SMILES	ASM inhibitor	TDP-43 yeast inh	Rango-impB inh	Abeta rescue	Rango dissoc inh	aSyn yeast inh
CC1CCCCC1NC(=S)Nc1ccc(SC(F)F)cc1 (stereo not given)	-	20µM	-	?	-	-
Cc1nn2c3ccccc3nc2c2ccccc12	-	40µM	-	-	-	-
O=C(Nc1ccc(Oc2ccccc2)cc1)C1CCN(c2ncccn2)CC1	-	-	-	-	-	-
COc1ccc(Br)cc1C1NC(c2ccc3c(c2)OCO3)=CC(c2cc(Cl)ccc2O)N1 (stereo not given)	.	.	.	.	.	-
COc1ccc(CCNC(=O)CCCn2nc(C)c3sc4ccccc4c3c2=O)cc1OC	.	-	.	-	.	.
COc1ccc(NC(=O)CSc2nc(-c3cccc(C)c3)[nH]c2-c2ccccc2)cc1OC	.	-	.	-	.	.
N#Cc1nc(-c2ccccc2)cc(-c2ccccc2)n1	.	.	.	.	.	-
O=C(c1ccc2c(c1)N(Cc1ccc(Cl)cc1)C(=O)c1ccccc1S2(=O)=O)N1CCc2ccccc21	.	-	.	-	.	.
CC(=O)Nc1ccc(N/C=C/C(=O)c2ccccc2)cc1	-	13µM	?	-	?	-
Cc1[nH]c2ccccc2c1-c1csc(N)n1	-	-	?	-	-	-
O=C1c2ccccc2N2C(=O)c3ccccc3C2N1Cc1ccccc1 (stereo not given)	-	-	-	-	-	-
Cc1cc(C)c(S(=O)(=O)NCc2ccc3c(c2)OCO3)c(C)c1	-	18µM	-	-	-	-
CCc1ccc(NC(=O)c2cc(S(=O)(=O)NC3CCCC3)ccc2F)cc1	.	20µM	.	-	.	.
O=C(NCCc1csc(-c2ccc(F)cc2)n1)c1cccc(F)c1	.	16µM	.	-	.	.
COc1ccc(NC(=O)C2Cc3c(-c4ccccc4Oc4ccccc4)ccnc3O2)cc1OC (stereo not given)	.	11µM	.	-	.	-
COc1cc(SC)ccc1C(=O)NCCOc1c(C)cc(C)cc1C	-	?	-	-	-	-
O=C(/C=N/O)Nc1ccc2sc3ccccc3c2c1	-	7.9µM	-	-	-	-
CC(C)n1nc(C(=O)NC2CCCCCC2)c2ccccc2c1=O	-	22µM	-	-	-	-
Cc1nc(/C(N)=N/OC(=O)c2cccc(Cl)c2)c(C(F)(F)F)o1	-	20µM	-	-	-	-
Cc1ccc(/C=C/C(=O)O)cc1S(=O)(=O)N1CCc2ccccc21	-	7.94µM	-	-	-	-
O=C(Nc1ccccc1)N1CCN(c2nc3ccccc3s2)CC1	-	22.4µM	-	-	-	-
O=C(c1ccco1)N1CCN(C(=O)c2ccc(-c3ccc(Cl)cc3)o2)CC1	-	22µM	-	-	-	-
CCNC(=O)c1cccc(NC(=O)c2cc(C3CC3)nc3c2cnn3C(C)C)c1	-	-	-	-	-	-
O=C(CCCn1c(=O)c2cccn2c2cccnc21)NCCc1ccc(Cl)cc1	-	22µM!	-	-	-	-
COC(=O)c1ccc(/C=N/OCC(=O)NCc2ccc(F)cc2)cc1	-	32µM	-	-	?	-
COC(=O)C1=C(C)N(c2ccc(S(N)(=O)=O)cc2)C(=O)C1	-	-	-	-	-	-
Cc1ccccc1NC(=S)NC(=O)/C=C/c1ccco1	-	10µM	-	-	-	-
O=C(CCC(=O)N1CCN(c2ccc(F)cc2)CC1)N1CCN(c2ccc(F)cc2)CC1	-	-	-	-	-	-
